± gives the standard deviation.
Key:
Settings in all cases: modulator concentration 10 µM
[1] = test system: RAW-Dual (murine macrophage reporter line); test: NF-kB reporter (SEAP) activity fold change vs agonist alone; higher = enhanced NF-kB activity
Outline: (§1)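 Overnight stimulation with a PRR agonist followed pre-incubation for 1 hour at 37 °C with compound at 10 μM final. This was done in RAW-Dual murine macrophage reporter cells seeded at 50 000 per well in 384-well plates. NF-κB (SEAP, QUANTI-Blue absorbance at 620 nm) and IRF (Lucia luciferase, QUANTI-Luc luminescence) were read from the supernatant. Each reporter's fold change relative to the mean agonist-only control on the same plate was averaged over replicate plates.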

[2] = test system: RAW-Dual (murine macrophage reporter line); test: IRF reporter (Lucia luciferase) activity fold change vs agonist alone; higher = enhanced IRF activity
Outline: as §1

[3] = test system: RAW-Dual (murine macrophage reporter line); test: viability score (confluency relative to resting cells, overnight) (fraction); higher = more viable, active = viable (0.7 or more)
Outline: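 RAW-Dual macrophages in 384-well plates were treated overnight with compound at 10 μM final. IncuCyte imaging recorded confluency, and IncuCyte software built two confluency masks across every imaged well. The viability score expresses confluency relative to resting cells and was judged against a cutoff, which a compound met only if both masks exceeded 70% of resting cells.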

[4] = agonist: CpG ODN 1826 0.5 ug/mL

| SMILES | NF-kB reporter [1, 4] | NF-kB reporter ([1]; agonist: LPS 0.1 ug/mL) | NF-kB reporter ([1]; agonist: MPLA […]) | IRF reporter ([2]; agonist: 3'3'-cGAMP 10 ug/mL) | IRF reporter ([2]; agonist: LPS 0.1 ug/mL) | IRF reporter ([2]; agonist: MPLA […]) | viability score [3] |
| --- | --- | --- | --- | --- | --- | --- | --- |
| COc1ccc(C2CC(=O)c3c(O)cc(O)cc3O2)cc1O (configuration not stated) | 1.43 ± 0.35 | 1.14 ± 0.064 | 1.15 ± 0.073 | 0.845 ± 0.028 | 1.14 ± 0.21 | 1.1 ± 0.1 | 1 (active) |
| CCOc1ccc(S(=O)(=O)NCCn2nc(C3CC3)ccc2=O)cc1C | 1.01 ± 0.063 | 1.07 ± 0.12 | 1.04 ± 0.045 | 1.02 ± 0.051 | 0.993 ± 0.079 | 0.875 ± 0.15 | 0.982 (active) |
| Fc1ccc(Nc2nc(NN=Cc3c[nH]nc3-c3ccccc3)nc(N3CCOCC3)n2)cc1 | 0.537 ± 0.044 | 0.981 ± 0.071 | 2.12 ± 0.2 | 1 ± 0.1 | 1.57 ± 0.21 | 2.78 ± 0.4 | 0.875 (active) |
| COc1ccc(-n2nc(C(N)=O)c3c2C(=O)N(c2ccc(N4CCCCC4=O)cc2)CC3)cc1 | 0.793 ± 0.076 | 0.859 ± 0.052 | 1.12 ± 0.12 | 0.994 ± 0.046 | 1.19 ± 0.073 | 1.33 ± 0.11 | 1.01 (active) |
| CS(=O)(=O)NCc1cccc(Oc2ccc(F)cc2)c1 | 1.03 ± 0.066 | 0.955 ± 0.079 | 0.997 ± 0.029 | 1.1 ± 0.046 | 0.992 ± 0.061 | 1.03 ± 0.1 | 0.997 (active) |
| Cc1cccc(CS(=O)(=O)N2CCC(S(=O)(=O)c3nccn3C)CC2)c1 | 1.04 ± 0.078 | 1.02 ± 0.082 | 0.983 ± 0.038 | 1.04 ± 0.088 | 0.979 ± 0.089 | 1.05 ± 0.12 | 0.998 (active) |
| CCn1cc(C(=O)NN)c(=O)c2cc(F)c(N3CCCCCC3)cc21 | 0.966 ± 0.076 | 0.98 ± 0.091 | 0.979 ± 0.12 | 0.965 ± 0.035 | 1.29 ± 0.11 | 1.19 ± 0.12 | 1.01 (active) |
| CCN1C(=O)CC(NCCc2ccc(S(N)(=O)=O)cc2)C1=O (configuration not stated) | 0.979 ± 0.056 | 1.03 ± 0.074 | 0.905 ± 0.065 | 0.961 ± 0.035 | 1.46 ± 0.19 | 1.22 ± 0.16 | 0.997 (active) |
| CN1CCN(C(CNC(=O)c2ccccc2Br)c2ccc(F)cc2)CC1 (configuration not stated) | 0.878 ± 0.047 | 0.967 ± 0.12 | 0.944 ± 0.13 | 1.03 ± 0.053 | 1.06 ± 0.093 | 0.936 ± 0.34 | 1.01 (active) |
| Cl.OC(CCN1CCCCC1)(c1ccccc1)C1CCCCC1 (configuration not stated) | 0.338 ± 0.034 | 1.01 ± 0.081 | 1.11 ± 0.075 | 1.03 ± 0.058 | 1.11 ± 0.19 | 1.08 ± 0.34 | 1.01 (active) |
| COc1cccc(-c2csc(C(C#N)=CNc3cc(Cl)ccc3OC)n2)c1 | 0.939 ± 0.096 | 1.06 ± 0.083 | 0.963 ± 0.093 | 0.964 ± 0.024 | 1.24 ± 0.21 | 1.01 ± 0.26 | 1.01 (active) |
| CC1(C)CC(=O)C=C(Nc2ccc(Br)c(Cl)c2)C1 | 0.734 ± 0.066 | 0.962 ± 0.067 | 0.839 ± 0.083 | 1.14 ± 0.06 | 1.08 ± 0.066 | 1.08 ± 0.12 | 1.02 (active) |
| CC(C)CC(C(=O)Nc1ccc(Cl)cc1)N1C(=O)c2ccccc2C1=O (configuration not stated) | 1.01 ± 0.17 | 0.982 ± 0.085 | 0.938 ± 0.089 | 0.988 ± 0.053 | 1.15 ± 0.21 | 1.21 ± 0.2 | 0.6 (inactive) |
| O=C(CSc1ccc2nc(-c3ccccc3)cn2n1)Nc1ccc(Br)cc1 | 0.931 ± 0.2 | 0.957 ± 0.077 | 0.995 ± 0.15 | 0.624 ± 0.017 | 1.21 ± 0.25 | 1.31 ± 0.23 | 0.988 (active) |
| O=C1c2ccccc2C(=O)C1c1ccccc1 | 1.36 ± 0.21 | 1.01 ± 0.085 | 1.32 ± 0.15 | 0.856 ± 0.03 | 1.18 ± 0.1 | 0.968 ± 0.14 | 0.996 (active) |
| CCN(CC)CCOC(=O)C(c1ccccc1)c1ccccc1.Cl | 0.913 ± 0.08 | 0.887 ± 0.067 | 0.965 ± 0.084 | 1.58 ± 0.074 | 1.29 ± 0.12 | 1.49 ± 0.12 | 0.941 (active) |
| Nc1nc(Cl)nc2c1ncn2[C@H]1C[C@H](O)[C@@H](CO)O1 | 1.91 ± 0.4 | 1.39 ± 0.11 | 1.65 ± 0.12 | 0.723 ± 0.055 | 1.09 ± 0.096 | 1.08 ± 0.22 | 0.244 (inactive) |
| CCC(C)(Oc1ccc(C2(c3ccc(OC(C)(CC)C(=O)O)cc3)CCCCC2)cc1)C(=O)O (configuration not stated) | 1.14 ± 0.26 | 1.09 ± 0.39 | 0.919 ± 0.063 | 0.946 ± 0.037 | 1.29 ± 0.44 | 1.24 ± 0.093 | 0.986 (active) |
| COC(=O)C1=C(C)NC(C)=C(C(=O)OCCN(C)Cc2ccccc2)C1c1cccc([N+](=O)[O-])c1.Cl (configuration not stated) | 0.996 ± 0.055 | 0.91 ± 0.074 | 0.887 ± 0.047 | 1.1 ± 0.052 | 1.01 ± 0.16 | 0.988 ± 0.29 | 0.397 (inactive) |
| CS(=O)(=O)N(CC(=O)NC1CC1)c1cccc2ccccc12 | 1.04 ± 0.095 | 1.01 ± 0.12 | 0.901 ± 0.056 | 1 ± 0.039 | 1.59 ± 0.35 | 1.16 ± 0.17 | 1.01 (active) |
| Cc1ccc(/C(=C\CN2CCCC2)c2ccccn2)cc1.Cl.O | 0.96 ± 0.26 | 1.11 ± 0.056 | 1.05 ± 0.073 | 0.672 ± 0.03 | 1.09 ± 0.13 | 1.31 ± 0.18 | 0.553 (inactive) |
| Cc1nc2c(ccc3ccccc32)c(O)c1CN1CCCC1 | 0.283 ± 0.029 | 0.968 ± 0.076 | 0.95 ± 0.044 | 0.882 ± 0.073 | 1.06 ± 0.11 | 0.808 ± 0.17 | 1 (active) |
| Cl.OC(CCCN1CCCCC1)(c1ccccc1)c1ccccc1 | 0.856 ± 0.037 | 0.895 ± 0.088 | 0.982 ± 0.061 | 1.63 ± 0.092 | 1.1 ± 0.3 | 1.08 ± 0.47 | 0.998 (active) |
| COc1ccc2ccccc2c1-c1nnc2ccc(C(F)(F)F)cn12 | 0.87 ± 0.1 | 0.997 ± 0.056 | 0.854 ± 0.089 | 0.992 ± 0.036 | 1.37 ± 0.18 | 1.07 ± 0.2 | 1.01 (active) |
| CC(=O)Nc1ccc(O)cc1 [Prestw-868] | 0.876 ± 0.28 | 1.04 ± 0.081 | 0.965 ± 0.082 | 0.972 ± 0.056 | 0.938 ± 0.19 | 1.03 ± 0.14 | 0.998 (active) |
| C=C(CC)C(=O)c1ccc(OCC(=O)O)c(Cl)c1Cl [Prestw-259] | 0.596 ± 0.14 | 0.588 ± 0.077 | 0.722 ± 0.049 | 0.563 ± 0.02 | 1.85 ± 0.21 | 1.53 ± 0.17 | 0.953 (active) |

Reference: the supplement of paper PMC10646978
